From PubChem BioAssay
GIRK2 act – Activators of human GIRK2-containing channels | P48051 | HEK293 GIRK2/NPY4 cells, thallium flux fluorescence | activation (% efficacy), % for hits at 37.5 µM | 34,000 tested, under 10 active;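 active = primary screen hit, no activity in plain HEK293 cells, and in GIRK2-only cells above 5% efficacy rising with concentration; inactive = the rest, including fluorescent compounds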;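 note: efficacy is normalized control-subtracted fluorescence 15 s after thallium addition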
AMPAR-TARP mod – GluA2-stargazin AMPA receptor complex modulation; O88602+P19491; HEK293 GluA2+stargazin, membrane potential dye (FDSS), glutamate EC50; hits were called plate by plate, in both directions; calls only at 30 µM; 40,000 tested, 3.5% active; AID 1259245;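 active = any of four per-well response measures lying three or more SD from its plate-wide compound average, in either direction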
Target sequence (O88602 whole entry, looked up): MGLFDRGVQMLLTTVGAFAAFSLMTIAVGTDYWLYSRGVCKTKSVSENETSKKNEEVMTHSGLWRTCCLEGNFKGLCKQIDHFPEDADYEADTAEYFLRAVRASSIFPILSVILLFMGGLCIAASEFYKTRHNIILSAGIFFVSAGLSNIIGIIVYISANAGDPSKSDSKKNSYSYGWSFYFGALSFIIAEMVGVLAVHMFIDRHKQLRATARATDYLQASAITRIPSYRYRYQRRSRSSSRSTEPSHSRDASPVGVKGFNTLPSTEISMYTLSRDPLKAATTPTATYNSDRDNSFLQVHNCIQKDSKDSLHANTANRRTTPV
Target sequence (P19491 whole entry, looked up): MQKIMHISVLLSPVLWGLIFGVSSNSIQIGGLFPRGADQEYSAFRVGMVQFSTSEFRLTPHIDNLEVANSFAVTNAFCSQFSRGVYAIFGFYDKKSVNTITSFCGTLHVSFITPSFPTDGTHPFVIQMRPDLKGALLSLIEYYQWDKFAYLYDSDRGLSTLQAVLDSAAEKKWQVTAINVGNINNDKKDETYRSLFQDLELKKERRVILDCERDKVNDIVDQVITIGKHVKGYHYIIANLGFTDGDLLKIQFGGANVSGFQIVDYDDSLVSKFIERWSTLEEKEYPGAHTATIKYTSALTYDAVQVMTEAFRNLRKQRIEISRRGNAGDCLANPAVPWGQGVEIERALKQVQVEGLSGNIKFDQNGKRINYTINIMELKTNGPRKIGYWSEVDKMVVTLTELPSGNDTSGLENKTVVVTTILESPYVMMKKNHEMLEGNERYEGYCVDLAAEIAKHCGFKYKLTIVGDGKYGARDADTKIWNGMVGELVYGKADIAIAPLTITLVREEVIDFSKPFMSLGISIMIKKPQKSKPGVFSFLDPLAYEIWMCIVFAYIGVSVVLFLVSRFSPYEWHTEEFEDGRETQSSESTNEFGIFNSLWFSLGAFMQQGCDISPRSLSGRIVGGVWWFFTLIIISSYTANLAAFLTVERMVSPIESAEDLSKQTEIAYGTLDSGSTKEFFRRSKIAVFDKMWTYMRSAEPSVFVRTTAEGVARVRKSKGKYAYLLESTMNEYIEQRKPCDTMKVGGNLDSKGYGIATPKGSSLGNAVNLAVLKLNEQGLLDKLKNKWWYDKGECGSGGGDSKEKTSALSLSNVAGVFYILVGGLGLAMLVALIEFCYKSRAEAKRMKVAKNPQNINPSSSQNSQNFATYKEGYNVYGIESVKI
An asterisk follows results filed as active; i = inactive; . = not tested or not shown; + = active, no number. Only a selection was taken, and hits are over-represented in it overall.

SMILES	GIRK2 act	AMPAR-TARP mod
Cc1c(Cl)cccc1S(=O)(=O)NCC(O)c1ccsc1 (centres undefined)	i	i
CCC(C(=O)N1CC(c2nc(C)no2)C1)c1ccccc1 (centres undefined)	i	i
CNC(=O)c1nsc(C(=O)NCc2cccc(C(F)(F)F)c2)c1N	i	i
CCOCCn1c(-n2nc(C)cc2C)nc2c1c(=O)n(Cc1cccc(C)c1)c(=O)n2C	i	+
COc1cc2cc(CNc3ccccc3)c(=O)n(CC(=O)Nc3ccc(C)c(Cl)c3)c2cc1OC	.	i
CCOC(=O)c1ccc(N2C(=S)N(c3ccccc3)C3CS(=O)(=O)CC32)cc1 (centres undefined)	i	i
Cc1ccc(N2CC(N)CC2=O)cc1C (centres undefined)	i	i
Cn1nc(-c2cccc(NC(=O)c3cccnc3)c2)ccc1=O	i	+
O=C(NCC(O)(c1ccco1)C1CC1)C1c2ccccc2Oc2ccccc21 (centres undefined)	i	i
Cc1csc(C(=O)NCC2CCN(C(=O)c3cc4ccccc4o3)CC2)c1	i	+
N#C/C(=C\c1cccs1)c1nc2ccccc2s1	.	+
COc1ccc(S(=O)(=O)N2CC(C)OC(C)C2)c(C)c1C (centres undefined)	.	i
CC(Oc1ccccc1)C(=O)Nc1cccc(-c2cnc3n2CCC3)c1 (centres undefined)	i	i
CC(C)CCN1C(=O)C(C)(C)COc2ccc(NC(=O)COc3ccc(Cl)cc3)cc21	.	i
Cc1ccc(S(=O)(=O)NC2CC(C)(C)NC(C)(C)C2)cc1	.	i
O=C(/C=C/c1ccc2c(c1)OCO2)NCC1CCN(C(=O)c2cc3ccccc3o2)CC1	i	+
CCC(=O)Nc1ccc(SCC(=O)Nc2ccc(OC)c(OC)c2)nn1	i	.
CCCC(=O)NCCOc1ccc2nnc(-c3ccc(OC)c(OC)c3)n2n1	i	+
COC(=O)C(C)n1c(C)cn2c3c(=O)n(C)c(=O)n(C)c3nc12 (centres undefined)	i	+
CCc1ccc(OCCOCC(O)CN2CCN(c3ccccc3F)CC2)cc1 (centres undefined)	.	i
CCOc1cc(/C=C/c2ccc3cccc(O)c3n2)ccc1OC	.	+
O=C(/C=C/c1ccc([N+](=O)[O-])cc1)N(CCN1CCOCC1)c1nc2ccccc2s1	.	i
CCOCCCNS(=O)(=O)c1cc(Cl)c(C)cc1OC	.	+
CCN1CCc2c(sc(NC(=O)CCSc3ccccc3)c2-c2nc3ccccc3s2)C1	.	i
O=C(NCC(O)(c1ccccc1)C(F)(F)F)c1ccc(Cl)c(Cl)c1 (centres undefined)	i	i
SMILES	GIRK2 act	AMPAR-TARP mod
O=C(Cc1ccc(NS(=O)(=O)C2CCCCC2)cc1)NCc1cccs1	i	i
CC(C)Sc1ccc(C(=O)Nc2nnc(-c3ccc4c(c3)OCCO4)o2)cc1	i	i
O=C1CC(c2nc3ccccc3n2Cc2ccccc2)CN1Cc1ccccc1 (centres undefined)	.	+
Cc1ccc(CN2C(=O)N(c3ccc(C)c(Cl)c3)C3CS(=O)(=O)CC32)cc1 (centres undefined)	i	i
O=C(/C=C/c1cc2cc3c(cc2nc1Cl)OCO3)C1CC1	.	+
O=C(Nc1nccs1)c1cc2cc(Cl)ccc2o1	i	i
Cc1ccc(NC(=O)C(=O)N2CCN(c3cccc(Cl)c3)CC2)c([N+](=O)[O-])c1	.	i
c1coc(CNc2nc(N3CCCCC3)nc3ccccc23)c1	.	+
COCC(=O)Nc1cc(-c2ccco2)nn1-c1nc(C)cc(=O)[nH]1	i	i
CC12CCC(C(=O)Nc3ccccc3-n3cccc3)(CC1=O)C2(C)C (centres undefined)	.	+
COc1ccc(SCCC(=O)Nc2nc3ccc(OC)cc3s2)cc1	i	i
O=c1nc(SCc2cccc([N+](=O)[O-])c2)c2c(n1CCCO)CCC2	i	i
CC1CCN(CC(O)COCCOc2ccc(C(C)C)cc2)CC1 (centres undefined)	i	.
O=C(c1cc2cc([N+](=O)[O-])ccc2s1)N(CCN1CCOCC1)c1nc2ccc(F)cc2s1	.	+
CC12CCC(C(=O)Nc3ccccc3N3CCOCC3)(CC1=O)C2(C)C (centres undefined)	i	i
COc1ccc(S(=O)(=O)Nc2nc(C(=O)Nc3ccc(Cl)cc3)cs2)cc1	i	i
Cc1cc(NC(=O)c2ccc(S(=O)(=O)N3CC(C)OC(C)C3)cc2)n(C(C)C)n1 (centres undefined)	i	.
COc1ccccc1Cc1noc(C2CN(C(=O)Nc3ccc4c(c3)OCO4)C2)n1	i	.
COc1ccc(CC(=O)NCCCN2CCOC(c3ccccc3)C2)cc1 (centres undefined)	i	i
COc1cccc(Cn2nc3ccc(S(=O)(=O)N4CCC(C)CC4)cn3c2=O)c1	i	i
Cn1nc(NC(=O)Cn2cnc3ccccc32)c2c1NC(=O)CC2c1ccco1 (centres undefined)	i	i
Cc1cnc2c(c1SCC(=O)NC1CCCC1)c(=O)n(C)c(=O)n2C	i	i
CCOCC(=O)NCC1CCN(S(C)(=O)=O)CC1	i	i
O=C(CCCCn1c(=O)[nH]c2ccccc2c1=O)NC1CCCCCC1	i	i
Cc1ccc(C(CNC(=O)C(=O)NC2CC2)N(C)C)cc1 (centres undefined)	i	+
SMILES	GIRK2 act	AMPAR-TARP mod
O=S(=O)(N1CCOCC1)n1c(Cc2ccccc2)nc2ccccc21	i	+
Cc1cc(C(C)(C)C)cc(S(=O)(=O)Nc2c(C)n(C)n(-c3ccccc3)c2=O)c1C	.	+
CC(=O)NCCc1nc2ccccc2n1Cc1c(C)c(C)cc(C)c1C	i	+
CC(C)CCN1C(=O)C(C)(C)COc2ccc(NC(=O)COc3ccccc3)cc21	.	+
O=S(=O)(NCC(O)(c1ccco1)C1CC1)c1ccc2c(c1)OCCO2 (centres undefined)	i	i
CCn1c(SCc2nc(-c3ccc(OC)cc3OC)no2)nc2ccccc2c1=O	.	i
Cc1cc(C)n(CCNC(=O)Cn2c3c(c4ccccc42)CCC3)n1	i	i
COc1ccc(OC)c(NC(=O)/C(C#N)=C/c2ccc(C(C)C)cc2)c1	i	i
Cc1[nH]c(=O)nc(SCC(=O)NC2CCCC2)c1C#N	i	i
COc1ccc(C(CNC(=O)c2cc(OC)cc(OC)c2)N2CCOCC2)cc1 (centres undefined)	.	i
Cc1c(C(=O)Nc2cccc(N3CCCC3=O)c2)cccc1[N+](=O)[O-]	i	+
COc1cc(/C=C2\SC(=S)N(c3cccc(C)c3C)C2=O)cc(OC)c1OC	.	+
Cc1cc(C)c2c(n1)nn1c(NCCc3ccccc3)cc(C)nc21	i	i
COc1ccc(N(Cc2cccc(C)c2)S(=O)(=O)c2ccc3nncn3c2)cc1	i	+
CCOc1ccc(S(=O)(=O)N2CCCC(C)C2)c2ccccc12 (centres undefined)	.	i
CCCNC(=O)Cn1cc(OC)c(=O)cc1CSc1nc(C)cc(C)n1	i	+
CCOC(=O)N1CCc2c(sc(NC(=O)c3ccnn3CC)c2C(=O)OC)C1	i	+
Cc1cc(Nc2ccccc2)nc(N2CCN(C(=O)c3ccc4c(c3)OCO4)CC2)n1	.	i
NS(=O)(=O)c1ccc(NC(=O)CN2C(=O)c3ccccc3S2(=O)=O)cc1	i	+
CCOC(=O)c1cccc(NC(=O)Cn2nc(SC)c(S(=O)(=O)c3ccc(C)cc3)c2N)c1	i	i
CC1=C(C(=O)Nc2cccc(C(F)(F)F)c2)C(c2ccc(F)cc2)C2=C(CCCC2=O)N1 (centres undefined)	.	i
O=S(=O)(Nc1ccc(Br)cc1)N1CCCCCC1	.	+
